This is an account of results in PubChem BioAssay.

SMILES strings stand for the structures. Active and inactive are the calls of the source. Unless noted, how the calls were made is not given here.

Experiment [1] relates to Wnt5a (protein binding on small-molecule microarray). Kind of experiment: small molecules binding Wnt5a protein – biophysical, small-molecule microarray, 635/667 nm fluorescence, primary screen (AID 1142).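 Further: fluorescence read at 667 nm with signal to noise per printed feature.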 To be noted: 635 nm fluorescence, higher = more signal.
Experiment [2] can be described thus: ATP-based viability of Huh7 replicon cells – cell-based, CellTiter-Glo luminescence, basal, 48 h, cytotoxicity control for HCV replication inhibitor project, primary screen (AID 1143).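 Further: Huh7 hepatoma cells carrying a hepatitis C replication reporter with no stimulus; test concentration not given here.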 To be noted: higher = more signal, called active from +8 up or from −8 down. (A replicon is a self-replicating genome or part of one, used to study replication in cells.)
Experiment [3] can be described thus: Pseudomonas biofilm growth suppression – PAO1 strain, BacTiter-Glo luminescence, LB-PBS, primary screen (AID 1144). To be noted: P. aeruginosa PAO1 biofilm, 12 h, higher = more signal.
Experiment [4] is described as follows: basal CRE-LacZ reporter activity in PC12 – cell-based, unstimulated, primary screen (AID 1145). To be noted: no forskolin, luminescence, 4.5 h, higher = more signal, called active from +8 up or from −8 down.
Experiment [5] is described as follows: forskolin-driven CRE-LacZ activity in PC12 – cell-based, CRE-LacZ reporter, forskolin-stimulated, primary screen (AID 1146).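 Further: PC12 cells with 6xCRE LacZ reporter stimulated by forskolin 10 µM; beta-galactosidase reporter signal reflecting CREB driven transcription.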 To be noted: luminescence, 4.5 h, higher = more signal, called active from +8 up or from −8 down.
Experiment [6] concerns the target Streptavidin (Streptomyces avidinii) (UniProt P22629). Kind of experiment: compounds binding control protein streptavidin – biophysical, small-molecule microarray, 635/667 nm fluorescence, artefact control for SMM compound annotation, primary screen (AID 1147).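 Further: signal reflects streptavidin binding to arrayed compounds as a control protein.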 To be noted: higher = more signal.
Experiment [7] is described as follows: probe aInhba binding on compound microarray – biochemical, small-molecule microarray, 635/667 nm fluorescence, primary screen (AID 1148).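 Further: score merges 667nm spot fluorescence with signal-to-noise for antibody binding to printed compounds.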 To be noted: higher = more signal.
For experiment [8], the target named is Torsin-1A (Homo sapiens) (UniProt O14656). Kind of experiment: TOR1A wild-type binding on microarray – cell lysate, small-molecule microarray, lysate, 635/667 nm, primary screen (AID 1149). To be noted: COS7 hTOR1A-WT lysate, 635 nm fluorescence, higher = more signal.
Experiment [9] shares this target. Nature of the experiment: torsin A mutant lysate binding on microarrays – cell lysate, small-molecule microarray, COS7 lysate, 635/667 nm fluorescence, primary screen (AID 1150).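 Further: score pools 667 nm emission and signal to noise measuring lysate protein binding.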 To be noted: COS7 hTOR1A mutant lysate, 635 nm fluorescence, higher = more signal.
Experiment [10] relates to Sonic hedgehog protein (Shh). Kind of experiment: Sonic hedgehog microarray binding compounds – biochemical, small-molecule microarray, 635/667 nm fluorescence, primary screen (AID 1151).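 Further: Shh protein binding to compounds spotted on small-molecule microarray slides; score combines spot fluorescence intensity with signal-to-noise across triplicate slides.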 To be noted: 635 nm fluorescence, higher = more signal.
The nature of experiment [11]: optical density shifts of acrAB sulA E. coli – strain DRC41, OD650, 48 h, E. coli filamentation inducer project, primary screen (AID 1152).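 Further: E. coli MC1000 strain DRC41 lacking acrAB efflux pump and sulA.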 To be noted: higher = more signal, called active from +8 up or from −8 down.
Experiment [12] can be described thus: probe aLefty1 binding on compound microarray – biochemical, small-molecule microarray, 635/667 nm fluorescence, primary screen (AID 1153).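 Further: score merges spot fluorescence with signal-to-noise ratio from the scanned slide images.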 To be noted: higher = more signal.
Experiment [13] is described as follows: plasmodial surface anion channel blockers, osmotic lysis – cell-based, P. falciparum Indochina, OD700, 1 h, primary screen (AID 1154). To be noted: P. falciparum Indochina infected RBC osmotic lysis, higher = more signal, called active from +8 up or from −8 down.
Experiment [14] in a line: plasmodial surface anion channel blockers, osmotic lysis – cell-based, P. falciparum Indochina, OD700, 2 h, primary screen (AID 1155).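 Further: lysis reports solute entry through the parasite surface anion channel PSAC.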 To be noted: P. falciparum Indochina infected erythrocytes, higher = more signal, called active from +8 up or from −8 down.
Experiment [15] is described as follows: changes in parasitized red cell lysis, either direction – P. falciparum Indochina, OD700, 3 h, PSAC antagonist project, primary screen (AID 1156). To be noted: P. falciparum-infected erythrocytes, osmotic lysis, higher = more signal, called active from +8 up or from −8 down.
Experiment [16] in a line: plasmodial surface anion channel blockers, osmotic lysis – cell-based, P. falciparum Indochina, OD700, 18 h, primary screen (AID 1157). To be noted: P. falciparum Indochina infected erythrocytes, osmotic lysis OD700, 18 h; higher = more signal, called active from +8 up or from −8 down.
The nature of experiment [17]: S6 kinase pathway phospho-S6 level changes – cell-based, A549, cytoblot, luminescence, serum-stimulated, primary screen (AID 1158).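 Further: serum-stimulated A549 lung adenocarcinoma cells; signal is phosphorylated S6 detected by cytoblot immunostaining with HRP secondary.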 To be noted: 5 h, higher = more signal.
Experiment [18] has as its target NADPH oxidase 2 (Homo sapiens) (UniProt P04839). Kind of experiment: compounds shifting NOX2 Amplex Red fluorescence – cell-based, HEK293-NOX2, PMA-stimulated, NOX inhibitor project, primary screen (AID 1159). Further: test concentration not given here. To be noted: 45 min, higher = more signal, called active from +8 up or from −8 down.
For experiment [19], the target named is NADPH oxidase 4 (Homo sapiens) (UniProt Q9NPH5). Kind of experiment: compounds shifting NOX4 Amplex Red fluorescence – cell-based, HEK293-NOX4, tetracycline-induced, NOX inhibitor project, primary screen (AID 1160). To be noted: HEK293-NOX4, Amplex Red H2O2 fluorescence, 45 min; higher = more signal, called active from +8 up or from −8 down.
Experiment [20] deals with NADPH oxidase 5 (Homo sapiens) (UniProt Q96PH1). Kind of experiment: compounds shifting NOX5 Amplex Red fluorescence – cell-based, HEK293-NOX5, NOX inhibitor project, primary screen (AID 1161). To be noted: HEK293-NOX5, ionomycin, 45 min, higher = more signal.
Chain of NADPH oxidase 5 (Homo sapiens) (Q96PH1 whole entry, looked up): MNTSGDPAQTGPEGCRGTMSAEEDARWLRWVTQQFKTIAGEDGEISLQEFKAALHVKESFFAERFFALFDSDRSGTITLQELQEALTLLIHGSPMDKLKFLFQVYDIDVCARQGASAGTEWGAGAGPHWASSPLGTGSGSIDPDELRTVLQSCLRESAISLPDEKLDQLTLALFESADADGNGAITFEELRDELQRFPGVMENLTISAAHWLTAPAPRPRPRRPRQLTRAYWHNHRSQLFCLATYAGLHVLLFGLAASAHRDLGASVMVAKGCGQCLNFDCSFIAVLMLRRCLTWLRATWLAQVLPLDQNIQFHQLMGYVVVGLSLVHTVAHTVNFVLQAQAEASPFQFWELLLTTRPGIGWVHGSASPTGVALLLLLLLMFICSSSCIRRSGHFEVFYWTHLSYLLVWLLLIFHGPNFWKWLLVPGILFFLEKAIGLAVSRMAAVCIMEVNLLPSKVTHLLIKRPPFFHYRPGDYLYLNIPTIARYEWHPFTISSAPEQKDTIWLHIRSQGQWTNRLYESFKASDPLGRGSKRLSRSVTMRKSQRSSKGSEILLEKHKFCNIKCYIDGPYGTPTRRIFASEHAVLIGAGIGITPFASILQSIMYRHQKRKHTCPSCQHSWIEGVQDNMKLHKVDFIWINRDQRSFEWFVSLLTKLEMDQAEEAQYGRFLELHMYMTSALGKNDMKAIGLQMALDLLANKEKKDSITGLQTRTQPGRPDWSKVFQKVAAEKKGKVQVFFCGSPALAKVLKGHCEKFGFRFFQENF

Chain of Streptavidin (Streptomyces avidinii) (P22629 whole entry, looked up): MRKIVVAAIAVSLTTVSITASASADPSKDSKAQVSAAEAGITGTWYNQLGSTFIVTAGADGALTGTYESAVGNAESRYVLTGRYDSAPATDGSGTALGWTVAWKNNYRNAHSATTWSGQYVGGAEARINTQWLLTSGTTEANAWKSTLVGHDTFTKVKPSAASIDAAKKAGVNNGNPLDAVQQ
Chain of NADPH oxidase 2 (Homo sapiens) (P04839 whole entry, looked up): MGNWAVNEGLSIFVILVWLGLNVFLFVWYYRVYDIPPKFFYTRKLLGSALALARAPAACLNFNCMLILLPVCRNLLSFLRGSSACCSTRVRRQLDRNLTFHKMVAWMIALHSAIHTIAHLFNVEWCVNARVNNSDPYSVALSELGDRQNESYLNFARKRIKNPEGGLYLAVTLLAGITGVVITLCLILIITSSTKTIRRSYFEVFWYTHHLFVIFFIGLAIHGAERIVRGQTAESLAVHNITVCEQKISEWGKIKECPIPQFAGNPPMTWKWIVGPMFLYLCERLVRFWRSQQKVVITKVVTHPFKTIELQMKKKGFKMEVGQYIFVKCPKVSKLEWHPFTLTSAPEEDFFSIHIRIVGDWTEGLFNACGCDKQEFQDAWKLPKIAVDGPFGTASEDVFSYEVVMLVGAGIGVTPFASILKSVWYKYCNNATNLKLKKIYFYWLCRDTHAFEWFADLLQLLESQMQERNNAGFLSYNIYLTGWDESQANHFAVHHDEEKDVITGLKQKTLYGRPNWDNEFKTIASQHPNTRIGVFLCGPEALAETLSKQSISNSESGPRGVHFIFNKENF
Chain of Torsin-1A (Homo sapiens) (O14656 whole entry, looked up): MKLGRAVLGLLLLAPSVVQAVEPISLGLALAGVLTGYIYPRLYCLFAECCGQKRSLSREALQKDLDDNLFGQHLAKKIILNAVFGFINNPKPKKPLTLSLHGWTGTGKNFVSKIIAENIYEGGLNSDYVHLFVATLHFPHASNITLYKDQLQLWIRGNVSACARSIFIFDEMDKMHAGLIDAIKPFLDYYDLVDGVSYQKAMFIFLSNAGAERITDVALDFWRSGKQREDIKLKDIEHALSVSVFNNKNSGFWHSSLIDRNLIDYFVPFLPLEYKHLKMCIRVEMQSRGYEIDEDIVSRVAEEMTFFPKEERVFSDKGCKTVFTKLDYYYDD
Chain of NADPH oxidase 4 (Homo sapiens) (Q9NPH5 whole entry, looked up): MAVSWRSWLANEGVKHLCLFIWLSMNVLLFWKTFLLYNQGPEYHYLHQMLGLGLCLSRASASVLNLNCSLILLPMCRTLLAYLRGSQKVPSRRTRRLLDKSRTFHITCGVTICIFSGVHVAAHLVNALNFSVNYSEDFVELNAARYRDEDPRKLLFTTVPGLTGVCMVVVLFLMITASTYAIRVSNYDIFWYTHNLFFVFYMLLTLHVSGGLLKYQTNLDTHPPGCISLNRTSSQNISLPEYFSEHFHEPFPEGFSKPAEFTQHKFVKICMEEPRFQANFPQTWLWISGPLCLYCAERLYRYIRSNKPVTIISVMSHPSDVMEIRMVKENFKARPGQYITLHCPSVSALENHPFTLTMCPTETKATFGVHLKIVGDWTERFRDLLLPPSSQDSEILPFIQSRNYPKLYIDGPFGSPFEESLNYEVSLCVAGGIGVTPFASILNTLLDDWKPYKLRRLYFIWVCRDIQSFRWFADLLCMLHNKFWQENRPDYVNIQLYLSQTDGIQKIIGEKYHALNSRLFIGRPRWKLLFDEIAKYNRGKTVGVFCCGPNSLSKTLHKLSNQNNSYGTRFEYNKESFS

On to `CCOC(=O)CCN1C(=O)[C@H]2[C@H]3[C@H](O)[C@H](O)CC(=NOCC=C(C)CCC=C(C)C)[C@@H]3CC[C@H]2C1=O`, for which the composite z-score in experiment [1] was 0.377; in [6], 0.111; in experiment [7], 0.0756; in experiment [8], 0.957; in [9], 0.588; in experiment [10], 1.02. The composite z-score in experiment [12] is -0.193. Also, the z-score in experiment [2] was 0.16 (inactive); in [3], 0.0232 (inactive); in experiment [4], 0.875 (inactive); in experiment [5] it was 0.427 (inactive); in experiment [11], -0.879 (inactive); in experiment [13], 0.0845 (inactive). For the same molecule, the z-score was 0.278 (inactive) in experiment [14]; -0.931 (inactive) in experiment [15]; -0.014 (inactive) in experiment [16]; 0.233 in [17]; -0.737 (inactive) in experiment [18]; 0.511 (inactive) in [19]. Also, the z-score in experiment [20] is -0.0503.
Turning to `COC(=O)[C@H](C)NC(=O)CCC1CC(OC(=O)NCCc2ccc(F)cc2)CC2(CCCC(COC(=O)NCc3ccccc3)O2)O1` (stereo not given in full), the composite z-score was 0.101 in experiment [1]; 0.848 in experiment [6]; -0.0209 in [7]; 0.257 in experiment [8]; 0.477 in experiment [9]; 1.25 in experiment [10]. The molecule also had a composite z-score in experiment [12] of 0.0367. In addition, the z-score was -0.455 (inactive) in [2]; -0.035 (inactive) in experiment [3]; 0.199 (inactive) in experiment [4]; 0.833 (inactive) in experiment [5]; -1.03 (inactive) in [11]; -0.622 (inactive) in experiment [13]. Moreover, the z-score in experiment [14] was -0.694 (inactive); in [15], -0.384 (inactive); in experiment [16], -0.268 (inactive); in experiment [17] it was 0.788; in [18] it was 0.0624 (inactive); in [19], -0.0206 (inactive). The z-score in [20] turned out to be 0.519.
In the case of `COc1ccc(COC(=O)NN=C2C[C@@H](O)[C@@H](O)[C@@H]3[C@@H]4C(=O)N(Cc5ccc6c(c5)OCO6)C(=O)[C@@H]4CC[C@H]23)cc1`, the composite z-score was -0.343 in experiment [1]; 0.61 in experiment [6]; 0.0018 in [7]; -0.878 in experiment [8]; -0.647 in experiment [9]; -1.32 in experiment [10]. This molecule had a composite z-score in experiment [12] of 0.781. In addition, the z-score in experiment [2] was 0.0813 (inactive); in experiment [3] it was 0.939 (inactive); in experiment [4] it was 0.96 (inactive); in experiment [5] it was 0.0695 (inactive); in experiment [11] it was 0.701 (inactive); in experiment [13] it was 15.7 (active). The z-score is 2.17 (inactive) in experiment [14]; 0.18 (inactive) in [15]; 0.845 (inactive) in experiment [16]; 0.767 in experiment [17]; -0.657 (inactive) in experiment [18]; 0.186 (inactive) in [19]. Moreover, in experiment [20], the z-score worked out at 0.138.
As for `O=C1[C@H]2[C@H]3[C@H](O)[C@H](O)CC(=NOC[C@@H](O)COCc4ccco4)[C@@H]3CC[C@H]2C(=O)N1Cc1ccccc1`, the composite z-score in experiment [1] is -0.0051; in experiment [6], -0.153; in experiment [7], -0.186; in experiment [8] it was 3.04; in experiment [9], 1.92; in experiment [10] it was 0.399. In experiment [12], this molecule had a composite z-score of 0.185. Further, the z-score in experiment [2] is -1.65 (inactive); in [3], 0.969 (inactive); in experiment [4] it was -0.294 (inactive); in experiment [5] it was 0.183 (inactive); in [11], 0.119 (inactive); in experiment [13], 28.6 (active). Further, the z-score in [14] is 4.72 (inactive); in experiment [15], 0.618 (inactive); in experiment [16], 1.21 (inactive); in experiment [17], -0.585; in experiment [18], -1.69 (inactive); in experiment [19], -0.3 (inactive). Moreover, the z-score in experiment [20] is -0.858.
Consider `COc1ccc(OC[C@H]2CN3[C@@H](CC[C@@H](C)[C@@H]3c3ccc(Br)cc3)C(=O)O2)cc1`, for which the composite z-score in [1] was -0.144; in experiment [6] it was 0.169; in experiment [7] it was -0.2; in experiment [8], 0.357; in [9], 0.28; in experiment [10] it was 0.583. This molecule yielded a composite z-score in [12] of 0.0861. Besides, the z-score in [2] was -0.202 (inactive); in experiment [3], -0.225 (inactive); in experiment [4] it was 2.62 (inactive); in [5], -0.165 (inactive); in experiment [11], -0.228 (inactive); in experiment [13], 2.04 (inactive). The z-score was 1.25 (inactive) in experiment [14]; 0.345 (inactive) in experiment [15]; 0.343 (inactive) in [16]; 0.936 in experiment [17]; -0.783 (inactive) in [18]; -1.61 (inactive) in experiment [19]. For the same molecule, the z-score in experiment [20] was -0.392.
Turning to `O=C1C=C[C@@H](O)[C@@H]2[C@@H]3C(=O)N(C4CCCCC4)C(=O)[C@@H]3CC[C@@H]12`, the composite z-score in experiment [1] is 0.474; in experiment [6], -0.748; in experiment [7], 0.177; in [8], 0.54; in [9] it was 0.595; in experiment [10], 0.781. Further, the composite z-score in experiment [12] is -0.0501. Moreover, the z-score in [2] was -2.62 (inactive); in experiment [3], 0.411 (inactive); in experiment [4] it was 0.25 (inactive); in [5], 0.915 (inactive); in experiment [11], -0.188 (inactive); in experiment [13], 0.0831 (inactive). The z-score in experiment [14] is -0.0709 (inactive); in [15], -0.446 (inactive); in experiment [16] it was 0.0822 (inactive); in experiment [17], -0.493; in experiment [18], 0.33 (inactive); in experiment [19], 0.563 (inactive). Besides, the z-score in experiment [20] is -0.266.
Take `C=CC[C@@H]1C=C[C@H](ON=C2C[C@@H](O)[C@@H](O)[C@@H]3[C@@H]4C(=O)N(CC)C(=O)[C@@H]4CC[C@@H]23)[C@@H](CO)O1`: the composite z-score in experiment [1] is -0.123; in experiment [6], -0.816; in [7], -0.104; in experiment [8], 0.862; in experiment [9] it was 0.337; in [10] it was 0.652. The same molecule came in with a composite z-score in [12] of -0.208. Further, the z-score was -2.05 (inactive) in [2]; -1.39 (inactive) in experiment [3]; 2.83 (inactive) in experiment [4]; -0.247 (inactive) in experiment [5]; -0.887 (inactive) in experiment [11]; -0.146 (inactive) in experiment [13]. Moreover, the z-score in experiment [14] is -1.65 (inactive); in experiment [15], 1.55 (inactive); in [16] it was -1.74 (inactive); in [17], 0.525; in experiment [18] it was -0.284 (inactive); in experiment [19], -0.621 (inactive). For the same molecule, the z-score in experiment [20] is -2.07.
Regarding `O=C1CCCC=C1C(O)C1CCCCC1` (stereo not given), the composite z-score in experiment [1] is -0.028; in experiment [6], -0.234; in [7], -0.122; in experiment [8], -0.19; in [9], 0.44; in [10] it was 0.628. In [12], this molecule yielded a composite z-score of -0.312. Further, the z-score in experiment [2] was 0.869 (inactive); in experiment [3], 0.993 (inactive); in experiment [4], 0.198 (inactive); in experiment [5], 0.85 (inactive); in experiment [11] it was 0.411 (inactive); in [13], -0.0549 (inactive). The z-score in [14] is 0.494 (inactive); in experiment [15] it was -0.663 (inactive); in [16], 0.0748 (inactive); in experiment [17] it was -0.178; in experiment [18], 1.46 (inactive); in [19], -0.419 (inactive). Moreover, the z-score in experiment [20] is -0.928.
